Measurements reported in PMC7862700, “An all-to-all approach to the identification of sequence-specific readers for epigenetic DNA modifications on cytosine”.

What was measured:
Experiment in all cases: DAPPL (digital affinity profiling via proximity ligation, sequencing); 10 mM Tris-HCl pH 7.5, 50 mM NaCl, 1 mM DTT, 4% glycerol, room temperature, 30 min; GST-TFs on glutathione beads, 16-mer random dsDNA library, 0.1% formaldehyde crosslink after washing; high values mean tight binding
FEV = target: T1, FEV (Homo sapiens, UniProt Q99581 1-238); conditions: protein: recombinant; tags: N-terminal GST; dsDNA, one strand shown
T1 sequence: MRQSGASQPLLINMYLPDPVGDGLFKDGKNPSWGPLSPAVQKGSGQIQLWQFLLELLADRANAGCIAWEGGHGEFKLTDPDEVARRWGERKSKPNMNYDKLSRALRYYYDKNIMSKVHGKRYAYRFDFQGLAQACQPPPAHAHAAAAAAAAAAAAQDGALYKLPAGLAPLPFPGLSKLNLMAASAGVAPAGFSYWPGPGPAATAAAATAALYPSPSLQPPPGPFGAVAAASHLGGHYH
In short: (§1)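 Binding signal is given per hexamer as its read frequency for a factor divided by its frequency in the tag-only sample. GST-fused human transcription factors were expressed in yeast, captured on glutathione beads, barcoded with DNA and pooled with that sample, then incubated with 200 nmole of a 16-mer random double-stranded DNA library in Tris/NaCl/DTT/glycerol buffer for 30 min at room temperature. The pools were then washed, crosslinked, proximity-ligated, amplified by PCR and sequenced on an Illumina NextSeq500.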

ETV5 = ETV5 (Homo sapiens, UniProt P41161 1-510); conditions: protein: recombinant; tags: N-terminal GST; dsDNA, one strand shown
Sequence of ETV5 (P41161 whole entry): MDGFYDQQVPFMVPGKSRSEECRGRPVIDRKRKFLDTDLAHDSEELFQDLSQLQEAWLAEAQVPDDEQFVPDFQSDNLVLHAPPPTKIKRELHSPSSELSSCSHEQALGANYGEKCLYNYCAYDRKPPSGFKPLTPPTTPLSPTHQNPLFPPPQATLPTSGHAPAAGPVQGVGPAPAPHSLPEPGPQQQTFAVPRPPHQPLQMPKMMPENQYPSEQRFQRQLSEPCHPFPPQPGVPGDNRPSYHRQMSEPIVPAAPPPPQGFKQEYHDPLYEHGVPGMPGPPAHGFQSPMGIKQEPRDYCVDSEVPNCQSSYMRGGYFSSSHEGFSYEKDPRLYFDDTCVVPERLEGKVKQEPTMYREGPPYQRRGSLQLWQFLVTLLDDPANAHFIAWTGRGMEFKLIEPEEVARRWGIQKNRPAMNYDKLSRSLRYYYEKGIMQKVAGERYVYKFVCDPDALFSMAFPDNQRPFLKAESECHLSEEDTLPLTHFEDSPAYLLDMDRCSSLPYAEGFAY
In short: as §1

HSF1 = HSF1 (Homo sapiens, UniProt Q00613 1-529); conditions: protein: recombinant; tags: N-terminal GST; chain copies: 3; dsDNA, one strand shown
Sequence of HSF1 (Q00613 whole entry): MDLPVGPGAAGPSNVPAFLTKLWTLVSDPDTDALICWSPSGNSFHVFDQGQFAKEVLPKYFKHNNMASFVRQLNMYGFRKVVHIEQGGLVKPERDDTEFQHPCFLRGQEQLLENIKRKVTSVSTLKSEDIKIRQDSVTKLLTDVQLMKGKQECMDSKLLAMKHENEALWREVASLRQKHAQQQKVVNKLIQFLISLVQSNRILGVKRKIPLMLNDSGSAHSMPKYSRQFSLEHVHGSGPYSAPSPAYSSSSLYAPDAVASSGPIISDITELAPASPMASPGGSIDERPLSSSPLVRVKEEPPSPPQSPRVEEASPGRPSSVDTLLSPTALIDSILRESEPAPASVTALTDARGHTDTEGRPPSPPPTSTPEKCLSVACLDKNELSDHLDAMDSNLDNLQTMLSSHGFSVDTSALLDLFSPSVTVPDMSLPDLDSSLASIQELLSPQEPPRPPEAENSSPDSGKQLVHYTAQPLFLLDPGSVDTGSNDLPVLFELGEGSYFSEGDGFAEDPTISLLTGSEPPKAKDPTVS
In short: as §1

SPIC = target: T2, SPIC (Homo sapiens, UniProt Q8N5J4 1-248); conditions: protein: recombinant; tags: N-terminal GST; dsDNA, one strand shown
T2 sequence: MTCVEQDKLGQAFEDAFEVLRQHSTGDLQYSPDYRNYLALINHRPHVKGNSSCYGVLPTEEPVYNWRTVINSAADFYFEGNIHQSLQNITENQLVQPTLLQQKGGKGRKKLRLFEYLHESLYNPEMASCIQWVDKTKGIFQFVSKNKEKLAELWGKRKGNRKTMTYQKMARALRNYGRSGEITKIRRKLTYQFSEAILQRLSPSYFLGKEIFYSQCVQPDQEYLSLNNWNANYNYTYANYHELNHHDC
In short: as §1

ELF4 = ELF4 (Homo sapiens, UniProt Q99607 1-663); conditions: protein: recombinant; tags: N-terminal GST; dsDNA, one strand shown
Sequence of ELF4 (Q99607 whole entry): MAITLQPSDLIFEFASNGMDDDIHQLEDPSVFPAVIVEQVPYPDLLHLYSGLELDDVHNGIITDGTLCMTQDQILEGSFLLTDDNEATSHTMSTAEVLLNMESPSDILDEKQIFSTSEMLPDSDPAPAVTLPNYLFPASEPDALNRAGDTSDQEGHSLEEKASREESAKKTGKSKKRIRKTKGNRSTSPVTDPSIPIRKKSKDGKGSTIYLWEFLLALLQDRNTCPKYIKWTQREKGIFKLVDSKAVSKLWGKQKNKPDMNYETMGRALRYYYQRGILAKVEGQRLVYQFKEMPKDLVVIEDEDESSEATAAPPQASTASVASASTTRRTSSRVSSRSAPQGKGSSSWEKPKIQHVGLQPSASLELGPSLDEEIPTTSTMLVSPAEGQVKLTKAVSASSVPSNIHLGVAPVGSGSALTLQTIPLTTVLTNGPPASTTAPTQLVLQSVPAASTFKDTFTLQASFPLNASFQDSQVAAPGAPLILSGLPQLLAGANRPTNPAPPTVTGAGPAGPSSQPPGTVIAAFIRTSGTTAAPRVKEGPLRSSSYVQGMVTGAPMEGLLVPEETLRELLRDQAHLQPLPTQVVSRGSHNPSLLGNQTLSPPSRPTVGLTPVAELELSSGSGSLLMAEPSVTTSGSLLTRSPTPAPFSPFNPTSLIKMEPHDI
In short: as §1

ELK4 = target: T3, ELK4 (Homo sapiens, UniProt P28324-2 1-405); conditions: protein: recombinant; tags: N-terminal GST; dsDNA, one strand shown
T3 sequence: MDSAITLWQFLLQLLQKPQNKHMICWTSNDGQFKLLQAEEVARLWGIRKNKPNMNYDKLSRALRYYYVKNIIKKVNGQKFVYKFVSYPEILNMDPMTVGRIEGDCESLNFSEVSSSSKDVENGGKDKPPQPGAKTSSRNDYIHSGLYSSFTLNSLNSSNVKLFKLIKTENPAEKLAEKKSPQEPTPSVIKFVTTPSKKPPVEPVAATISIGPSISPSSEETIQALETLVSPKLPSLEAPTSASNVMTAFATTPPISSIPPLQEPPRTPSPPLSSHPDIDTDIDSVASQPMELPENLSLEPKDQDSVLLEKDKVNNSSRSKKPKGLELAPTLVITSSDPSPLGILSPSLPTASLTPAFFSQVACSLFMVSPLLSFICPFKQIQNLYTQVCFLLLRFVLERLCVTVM
In short: as §1

ETV2 = target: T4, ETV2 (Homo sapiens, UniProt O00321 1-342); conditions: protein: recombinant; tags: N-terminal GST; dsDNA, one strand shown
T4 sequence: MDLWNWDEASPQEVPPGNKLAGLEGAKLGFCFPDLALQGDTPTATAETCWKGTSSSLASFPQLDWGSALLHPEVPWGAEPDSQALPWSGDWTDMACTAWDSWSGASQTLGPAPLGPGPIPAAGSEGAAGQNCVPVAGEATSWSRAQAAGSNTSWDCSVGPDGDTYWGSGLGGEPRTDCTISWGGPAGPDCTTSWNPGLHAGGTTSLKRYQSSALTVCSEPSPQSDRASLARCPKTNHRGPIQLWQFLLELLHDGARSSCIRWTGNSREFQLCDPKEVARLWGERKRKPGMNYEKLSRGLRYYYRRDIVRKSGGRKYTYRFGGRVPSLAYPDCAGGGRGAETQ
In short: as §1

ELF3 = target: T5, ELF3 (Homo sapiens, UniProt P78545 1-371); conditions: protein: recombinant; tags: N-terminal GST; dsDNA, one strand shown
T5 sequence: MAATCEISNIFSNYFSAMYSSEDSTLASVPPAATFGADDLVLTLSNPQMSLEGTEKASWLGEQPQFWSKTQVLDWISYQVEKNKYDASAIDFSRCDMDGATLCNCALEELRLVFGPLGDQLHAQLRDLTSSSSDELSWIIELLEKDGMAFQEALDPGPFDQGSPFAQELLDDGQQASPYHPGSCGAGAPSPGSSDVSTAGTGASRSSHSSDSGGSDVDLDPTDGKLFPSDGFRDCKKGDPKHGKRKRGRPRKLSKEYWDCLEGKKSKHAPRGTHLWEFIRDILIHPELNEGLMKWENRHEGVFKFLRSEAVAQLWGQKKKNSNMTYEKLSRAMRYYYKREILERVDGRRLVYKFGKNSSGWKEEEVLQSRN
In short: as §1

CRX = CRX (Homo sapiens, UniProt O43186 1-299); conditions: protein: recombinant; tags: N-terminal GST; dsDNA, one strand shown
Sequence of CRX (O43186 whole entry): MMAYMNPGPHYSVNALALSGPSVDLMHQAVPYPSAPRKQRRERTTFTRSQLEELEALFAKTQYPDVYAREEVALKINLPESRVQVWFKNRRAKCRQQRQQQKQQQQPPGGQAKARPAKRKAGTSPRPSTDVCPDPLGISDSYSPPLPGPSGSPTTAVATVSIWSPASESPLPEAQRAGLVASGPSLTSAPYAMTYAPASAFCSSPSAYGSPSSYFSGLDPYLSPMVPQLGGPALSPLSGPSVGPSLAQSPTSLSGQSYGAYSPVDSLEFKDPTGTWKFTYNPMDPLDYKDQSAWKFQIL
In short: as §1

ETV1 = ETV1 (Homo sapiens, UniProt P50549 1-477); conditions: protein: recombinant; tags: N-terminal GST; dsDNA, one strand shown
Sequence of ETV1 (P50549 whole entry): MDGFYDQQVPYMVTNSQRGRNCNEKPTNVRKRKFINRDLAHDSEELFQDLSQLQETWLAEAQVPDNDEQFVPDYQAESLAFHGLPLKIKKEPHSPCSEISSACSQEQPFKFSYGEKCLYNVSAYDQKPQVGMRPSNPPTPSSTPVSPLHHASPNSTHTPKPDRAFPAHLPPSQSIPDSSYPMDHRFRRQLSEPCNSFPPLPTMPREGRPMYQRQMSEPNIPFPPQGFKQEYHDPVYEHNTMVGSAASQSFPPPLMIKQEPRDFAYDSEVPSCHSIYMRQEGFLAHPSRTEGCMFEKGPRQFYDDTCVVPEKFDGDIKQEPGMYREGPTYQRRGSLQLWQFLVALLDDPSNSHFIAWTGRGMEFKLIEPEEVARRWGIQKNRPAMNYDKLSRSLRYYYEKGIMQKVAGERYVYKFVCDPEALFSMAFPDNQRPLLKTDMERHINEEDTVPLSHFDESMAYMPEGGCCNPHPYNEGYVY
In short: as §1

ERF = target: T6, ERF (Homo sapiens, UniProt P50548 1-548); conditions: protein: recombinant; tags: N-terminal GST; dsDNA, one strand shown
T6 sequence: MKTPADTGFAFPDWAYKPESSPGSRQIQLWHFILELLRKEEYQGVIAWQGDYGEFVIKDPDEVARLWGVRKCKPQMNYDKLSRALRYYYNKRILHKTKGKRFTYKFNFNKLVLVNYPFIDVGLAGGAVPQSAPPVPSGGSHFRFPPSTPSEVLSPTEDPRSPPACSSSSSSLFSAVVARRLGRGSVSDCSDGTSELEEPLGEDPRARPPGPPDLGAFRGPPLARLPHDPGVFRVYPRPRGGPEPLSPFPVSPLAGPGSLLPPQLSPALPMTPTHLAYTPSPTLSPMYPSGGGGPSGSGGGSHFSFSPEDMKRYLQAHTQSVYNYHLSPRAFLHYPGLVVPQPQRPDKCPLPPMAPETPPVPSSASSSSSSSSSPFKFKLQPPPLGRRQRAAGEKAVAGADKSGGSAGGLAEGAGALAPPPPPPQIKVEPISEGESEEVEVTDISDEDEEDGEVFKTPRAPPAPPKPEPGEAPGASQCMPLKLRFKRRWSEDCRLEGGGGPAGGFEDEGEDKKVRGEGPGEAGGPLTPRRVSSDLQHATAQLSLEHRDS
In short: as §1

ETV3L = target: T7, ETV3L (Homo sapiens, UniProt Q6ZN32 1-361); conditions: protein: recombinant; tags: N-terminal GST; dsDNA, one strand shown
T7 sequence: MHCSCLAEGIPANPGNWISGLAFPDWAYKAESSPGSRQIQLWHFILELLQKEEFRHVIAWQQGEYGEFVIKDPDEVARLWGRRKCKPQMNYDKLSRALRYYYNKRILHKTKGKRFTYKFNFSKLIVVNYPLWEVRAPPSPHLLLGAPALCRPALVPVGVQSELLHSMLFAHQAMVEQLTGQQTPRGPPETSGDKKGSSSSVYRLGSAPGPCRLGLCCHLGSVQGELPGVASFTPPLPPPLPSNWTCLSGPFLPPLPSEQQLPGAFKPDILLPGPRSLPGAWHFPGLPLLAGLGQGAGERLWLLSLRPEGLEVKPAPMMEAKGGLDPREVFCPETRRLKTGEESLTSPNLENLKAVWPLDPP
In short: as §1

ETS2 = target: T8, ETS2 (Homo sapiens, UniProt P15036 1-469); conditions: protein: recombinant; tags: N-terminal GST; dsDNA, one strand shown
T8 sequence: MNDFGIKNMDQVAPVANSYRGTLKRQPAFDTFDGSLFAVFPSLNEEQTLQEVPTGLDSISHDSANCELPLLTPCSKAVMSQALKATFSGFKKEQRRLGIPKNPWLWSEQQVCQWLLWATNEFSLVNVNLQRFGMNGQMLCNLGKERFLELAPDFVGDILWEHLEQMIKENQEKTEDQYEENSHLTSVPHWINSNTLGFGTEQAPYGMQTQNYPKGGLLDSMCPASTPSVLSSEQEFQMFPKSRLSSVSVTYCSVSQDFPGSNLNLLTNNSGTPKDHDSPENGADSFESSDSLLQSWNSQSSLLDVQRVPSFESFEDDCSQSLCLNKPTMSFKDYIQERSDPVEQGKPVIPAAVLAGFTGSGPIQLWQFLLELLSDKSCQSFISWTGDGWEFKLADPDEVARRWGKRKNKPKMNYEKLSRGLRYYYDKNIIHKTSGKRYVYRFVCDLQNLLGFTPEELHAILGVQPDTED
In short: as §1

SPDEF = target: T9, SPDEF (Homo sapiens, UniProt O95238 1-335); conditions: protein: recombinant; tags: N-terminal GST; dsDNA, one strand shown
T9 sequence: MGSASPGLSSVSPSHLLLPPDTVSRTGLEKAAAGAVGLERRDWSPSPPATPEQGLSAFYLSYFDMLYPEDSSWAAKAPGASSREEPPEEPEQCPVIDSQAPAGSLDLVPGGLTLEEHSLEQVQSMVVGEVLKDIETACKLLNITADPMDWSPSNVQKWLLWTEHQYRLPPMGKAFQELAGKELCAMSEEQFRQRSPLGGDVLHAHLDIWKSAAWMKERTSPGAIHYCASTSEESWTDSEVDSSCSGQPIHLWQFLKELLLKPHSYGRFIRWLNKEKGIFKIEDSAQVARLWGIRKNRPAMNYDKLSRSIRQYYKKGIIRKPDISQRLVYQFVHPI
In short: as §1

ETV7 = target: T10, ETV7 (Homo sapiens, UniProt Q9Y603 1-341); conditions: protein: recombinant; tags: N-terminal GST; dsDNA, one strand shown
T10 sequence: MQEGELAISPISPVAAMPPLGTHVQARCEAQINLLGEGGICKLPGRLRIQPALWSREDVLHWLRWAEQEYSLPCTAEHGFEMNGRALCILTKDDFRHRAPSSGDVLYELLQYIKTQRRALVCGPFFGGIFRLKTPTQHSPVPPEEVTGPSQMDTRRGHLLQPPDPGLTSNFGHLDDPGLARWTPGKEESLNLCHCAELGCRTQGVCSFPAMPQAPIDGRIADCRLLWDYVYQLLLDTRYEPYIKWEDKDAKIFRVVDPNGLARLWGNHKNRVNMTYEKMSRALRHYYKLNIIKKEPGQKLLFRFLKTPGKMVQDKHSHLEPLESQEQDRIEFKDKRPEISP
In short: as §1

ELF5 = target: T11, ELF5 (Homo sapiens, UniProt Q9UKW6-2 1-255); conditions: protein: recombinant; tags: N-terminal GST; dsDNA, one strand shown
T11 sequence: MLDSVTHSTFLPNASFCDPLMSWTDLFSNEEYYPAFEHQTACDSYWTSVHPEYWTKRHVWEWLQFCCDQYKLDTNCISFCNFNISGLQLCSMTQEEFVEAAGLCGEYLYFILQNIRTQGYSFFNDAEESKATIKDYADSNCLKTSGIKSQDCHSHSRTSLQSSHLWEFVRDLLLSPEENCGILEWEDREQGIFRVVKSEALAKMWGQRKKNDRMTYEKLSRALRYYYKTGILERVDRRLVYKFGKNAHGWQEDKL
In short: as §1

ETV3 = target: T12, ETV3 (Homo sapiens, UniProt P41162-2 1-143); conditions: protein: recombinant; tags: N-terminal GST; dsDNA, one strand shown
T12 sequence: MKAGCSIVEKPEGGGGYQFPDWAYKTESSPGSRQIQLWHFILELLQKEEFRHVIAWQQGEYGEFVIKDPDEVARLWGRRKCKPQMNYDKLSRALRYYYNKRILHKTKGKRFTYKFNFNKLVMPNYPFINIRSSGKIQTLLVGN
In short: as §1

ETV6 = ETV6 (Homo sapiens, UniProt P41212 1-452); conditions: protein: recombinant; tags: N-terminal GST; dsDNA, one strand shown
Sequence of ETV6 (P41212 whole entry): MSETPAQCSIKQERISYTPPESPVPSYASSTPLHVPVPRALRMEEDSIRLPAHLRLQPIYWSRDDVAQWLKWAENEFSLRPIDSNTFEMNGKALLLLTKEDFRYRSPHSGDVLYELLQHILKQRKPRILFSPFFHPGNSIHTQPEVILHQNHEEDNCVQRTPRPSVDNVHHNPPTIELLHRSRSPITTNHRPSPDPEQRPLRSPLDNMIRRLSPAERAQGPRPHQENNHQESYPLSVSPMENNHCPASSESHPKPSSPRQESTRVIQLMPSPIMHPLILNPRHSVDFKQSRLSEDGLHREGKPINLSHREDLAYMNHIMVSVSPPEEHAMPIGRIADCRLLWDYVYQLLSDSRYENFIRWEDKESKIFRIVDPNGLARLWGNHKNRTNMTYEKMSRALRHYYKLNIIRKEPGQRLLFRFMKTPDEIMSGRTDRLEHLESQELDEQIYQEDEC
In short: as §1

CACTTT
binding signal (FEV): 1.18 fold enrichment (6-mer frequency, TF over GST control) | binding signal (ETV5): 1.38 fold enrichment (6-mer frequency, TF over GST control) | binding signal (HSF1): 1.17 fold enrichment (6-mer frequency, TF over GST control) | binding signal (SPIC): 1.29 fold enrichment (6-mer frequency, TF over GST control) | binding signal (ELF4): 1.3 fold enrichment (6-mer frequency, TF over GST control) | binding signal (ELK4): 1.34 fold enrichment (6-mer frequency, TF over GST control) | binding signal (ETV2): 1.35 fold enrichment (6-mer frequency, TF over GST control) | binding signal (ELF3): 1.28 fold enrichment (6-mer frequency, TF over GST control) | binding signal (CRX): 1.14 fold enrichment (6-mer frequency, TF over GST control) | binding signal (ETV1): 1.3 fold enrichment (6-mer frequency, TF over GST control) | binding signal (ERF): 1.3 fold enrichment (6-mer frequency, TF over GST control) | binding signal (ETV3L): 1.24 fold enrichment (6-mer frequency, TF over GST control) | binding signal (ETS2): 1.32 fold enrichment (6-mer frequency, TF over GST control) | binding signal (SPDEF): 1.16 fold enrichment (6-mer frequency, TF over GST control) | binding signal (ETV7): 1.26 fold enrichment (6-mer frequency, TF over GST control) | binding signal (ELF5): 1.23 fold enrichment (6-mer frequency, TF over GST control) | binding signal (ETV3): 1.32 fold enrichment (6-mer frequency, TF over GST control) | binding signal (ETV6): 1.26 fold enrichment (6-mer frequency, TF over GST control)
